Source: PubChem BioAssay AID1457 (National Center for Advancing Translational Sciences (NCATS), 2008)
Out of some 210,000 compounds screened, about 730 (0.35%) were called active. A call without a number means that no potency is given here. Roughly 1% stayed inconclusive and do not appear here. Calls follow the shape of the dose curve; as a rule, active = well fitted inhibition curve with a large enough effect; inconclusive = small, poorly fitted or top-dose-only effect; inactive = no such curve, though single readings can be large or run the other way. Only a selection was taken, and actives are over-represented in it overall.
Potency is read from the fitted curve at half-maximal effect.

Assay: qHTS Assay for Identifying the Cell-Membrane Permeable IMPase Inhibitors: Potentiation with Lithium;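 also: IP1 builds up when IMPase is blocked and the TR-FRET signal falls; nearly all actives have a fitted effect of over 50% in size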
Settings: CHO-M1 cells, IP1 TR-FRET (IP-One), carbachol + lithium; series mostly up to 59.4 µM
Source text: NIH Chemical Genomics Center [NCGC]
NIH Molecular Libraries Probe Production centers Network [MLPCN]
Assay Submitter (PI): Wei Zheng
Lithium has been widely used for the treatment of bipolar disorder. But lithium has a narrow therapeutic index and it can cause side effects such as thirst, weight gain, tremor, polyuria and memory problems. Although the mechanism for lithium action in treatment of bipolar disorder is still not fully understood, inhibition of inositol monophosphatase (IMPase) and the subsequent depletion of the inositol pool in living cells have been implicated as the primary therapeutic benefit of lithium therapy. Therefore, a selective IMPase inhibitor with reduced side effects might be a good drug candidate to replace lithium for the treatment of bipolar disorder. Several IMPase inhibitors have been discovered previously. However, they are not suitable for therapeutic use because of their poor cell membrane penetrability or oral bioavailability; the development of new cell-permeable IMPase inhibitors is needed.
IMPase catalyzes the hydrolysis of inositol-1-phosphate (IP1) to release free inositol. Binding of an agonist to a Gq coupled GPCR results in the activation of PLC, which hydrolyzes the PIP2 to form inositol-1,4,5-trisphosphate (IP3) and diacyl glycerol (DAG). While DAG activates protein kinase C (PKC), IP3 triggers the elevation of intracellular free Ca2+. The IP3 is very rapidly inactivated by hydrolysis to IP2, IP1 and then inositol by a series of enzymes including IMPase. Free inositols are used for synthesis of PI and thus start another inositol cycle.
To identify new cell-permeable IMPase inhibitors, we developed a cell-based IMPase assay in which the cytosolic IP1 is measured by a time-resolved fluorescence resonance energy transfer (TR-FRET) assay. In this assay, an IP1 specific antibody is used to detect the labeled IP1 tracer. When the cell lysate contains the elevated IP1 due to the inhibition of IMPase, the TR-FRET between the labeled antibody and IP1 tracer is disrupted resulting in a reduction in the total signal. Since the TR-FRET is used, this cell-based assay is a homogenous assay without cell wash and medium change that is suitable for assay miniaturization and HTS. In this particular assay, a small amount of lithium is added to potentiate the response of weak activators.
NCGC Assay Protocol Summary:
A Chinese hamster ovary (CHO) cell line stably expressing the M1 receptor (CHO-M1) was obtained from ATCC and maintained in F-12 Kaighn's media (Invitrogen, Carlsbad, CA) supplemented with 10 % FBS, 100 units/ml penicillin, 100 ug/ml streptomycin and 250 ug/ml geneticin at 37C, 5% CO2 in a humidified atmosphere. Before the assay, aliquots of cells were frozen and stored at -135C. The assay was performed in 1536-well format. Data are reported for both the ratio of the two emission wavelengths, and also for the component 'donor' channel, Em2=620. […] AC50 values were determined from concentration-response data modeled with the standard Hill equation.
(1) Frozen CHO-M1 cells were thaw, washed once with fresh media and resuspended in F12K media containing 10% FBS, 100 units/ml penicillin and 100 ug/ml streptomycin. Cells were plated at 4ul/well (2000 cells) in white, tissue culture treated 1536-well plates, and then cultured at 37C, 5 % CO2 for 16 to 30 hours.
(2) Add 23 nl/well of compound in DMSO solution. The final titration for each compound was between 0.6 nM and 46 uM.
(4) Incubation at 37C, 5 % CO2 for 30 min.
(5) Add 1 ul/well of d2-conjugated IP1 (d2-IP1) and 1 ul/well of Eu+ cryptate conjugated anti-IP1 antibody (Eu+-Ab) prepared in the cell lysis buffer, both from the IP-One kit (Cisbio, MA).
(6) Incubate at room temperature for 10 minutes.
(7) Detect the assay plate (Ex = 320, Em1 =665 and Em2 620) in a ViewLux plate reader.
With CCCCC/C=C\C[C@H](O)/C=C/C=C/C=C/[C@@H](O)CCCC(=O)O the Potency was “inactive”. For N#Cc1ccccc1NC(=O)c1cccc(COc2ccc(Cl)cc2Cl)c1, the Potency was 8.91 µM (active). For COC(=O)CCCC1=CC2=CC(=O)C(C)(OC(=O)c3cccs3)C(=O)C2=CN1CC1CC1 (stereo not drawn), the Potency was “inactive”. With COc1ccc(OC)c(-n2c(=S)[nH]c3cc(C(=O)N4CCCCC4)ccc3c2=O)c1 the Potency was “inactive”. In the case of CCN1C(=O)N[C@@H](c2ccccc2)[C@H](C(C)=O)[C@H]1C, the Potency is reported as “inactive”. In the case of C=C(C(C)=O)C(O)c1cccs1 (stereo not drawn), the Potency is reported as “inactive”. With C=C/C1=C/Cc2ccccc2[C@H](C[N+](=O)[O-])C(C(=O)OC)(C(=O)OC)C1 the Potency was “inactive”. For COc1ccccc1C1/C(=C(/O)c2ccc(OC(C)C)cc2)C(=O)C(=O)N1c1cc(C)on1 (stereo not drawn), the Potency was “inactive”. With COc1cccc(C2/C(=C(/O)c3ccncc3)C(=O)C(=O)N2CCCN(C)C)c1 (stereo not drawn) the Potency was “inactive”. With COc1ccc(/C(O)=C2\C(=O)C(=O)N(Cc3ccco3)C2c2ccc(OC)cc2OC)cc1 (stereo not drawn) the Potency was “inactive”. For Cc1nc(SCC(=O)Nc2cc(C)on2)c2c3c(sc2n1)CCCC3, the Potency was 10 µM (active). For CC(=O)c1sc(N/N=C\c2ccc(C)cc2)nc1C, the Potency was “inactive”. For COc1ccc(CC(=O)Nc2ccc(-c3nnc(-c4ccccc4)o3)cc2)cc1, the Potency was 10 µM (active). With Cc1ccccc1NC(=O)c1cnn(-c2ccccc2)c1NC(=O)c1ccco1 the Potency was “inactive”. In the case of CC(=O)c1sc(NC(=O)c2cccc3ccccc23)nc1C, the Potency is reported as “inactive”. For CCCCCCCC/C=C\CCCCCCCC(=O)NCC(=O)O, the Potency was “inactive”. For O=C1c2cccc3cccc(c23)C(=O)N1CCCCCc1n[nH]c(=S)o1, the Potency was “inactive”. In the case of CCOC(=O)c1ccc(Nc2cc(C)nc3nc(C)nn23)cc1, the Potency is reported as “inactive”. In the case of CCOC(=O)C1=C(C)c2ccccc2OC1(C)C(=O)OCC (stereo not drawn), the Potency is reported as “inactive”. In the case of Cc1sc2ncnc(Sc3nc4ccccc4s3)c2c1C, the Potency is reported as 14.1 µM (active). For C=CCN1C=C2C(=O)C(C)(OC(=O)CCc3ccccc3)C(=O)C=C2C=C1c1ccc(C#N)cc1 (stereo not drawn), the Potency was “inactive”. For C=CCC(C)(O)c1ccco1 (stereo not drawn), the Potency was “inactive”. For O=C(c1ccco1)N1CCC2(CC1)CCN(c1ncccn1)CC2, the Potency was “inactive”. In the case of C[C@H]1Cc2c(COc3ccccc3)nc3c(c2CO1)CN(C(=O)Nc1cccc(C#N)c1)CC3, the Potency is reported as “inactive”. With COc1ccc2c(c1)O[C@@H](c1ccc3c(c1)OCO3)[C@H](OC(=O)NCc1ccco1)C2=O the Potency was “inactive”. With C[N+](C)(CCCCCC[N+](C)(C)CCCN1C(=O)c2cccc3cccc(c23)C1=O)CCCN1C(=O)c2cccc3cccc(c23)C1=O the Potency was 10 µM (active). With CC(Nc1oc(-c2ccccc2)nc1-c1ccccc1)c1ccccc1 (stereo not drawn) the Potency was “inactive”. With CCCCC/C=C\C/C=C\C/C=C\CCCCC(=O)NCC(=O)O the Potency was “inactive”. For COC(=O)CCCC1=CC2=CC(=O)C(C)(OC(=O)c3cccs3)C(=O)C2=CN1c1ccc(CO)cc1 (stereo not drawn), the Potency was “inactive”. With CSc1ccc(C#N)cc1NC(=O)c1cccc(Cl)c1 the Potency was “inactive”. In the case of Cc1ccc(C)c(S(=O)(=O)N2CC(=O)Nc3ccccc32)c1, the Potency is reported as “inactive”. In the case of Cc1cc2oc(=O)cc(-c3ccccc3)c2c(C)c1-c1ccc(OC(F)(F)F)cc1, the Potency is reported as “inactive”. For CC/C=C\C/C=C\C/C=C\C/C=C\C/C=C\C/C=C\CCC(=O)NCCc1ccc(O)c(O)c1, the Potency was “inactive”. With O=C(Nc1c(-c2ccccc2)nc2c(Br)cc(Br)cn12)c1ccco1 the Potency was 10 µM (active). In the case of O=C1OCCN1C(=O)[C@H]1[C@H](c2ccc(Cl)cc2)C(c2cccc(Cl)c2)=NN1c1ccc(Br)cc1, the Potency is reported as “inactive”. With c1ccc2sc(SCCSc3nc4ccccc4s3)nc2c1 the Potency was “inactive”. For CN(C)[C@@H]1C(=O)C(C(N)=O)=C(O)[C@@]2(O)C(=O)C3=C(O)c4c(O)ccc(Cl)c4[C@@H](O)[C@H]3C[C@@H]12, the Potency was 3.98 µM (active). For COc1ccc(-c2nc3c(c4c2C[C@H](c2ccccc2)OC4)CN(C(=O)c2cccnc2)CC3)c(C)c1, the Potency was “inactive”. In the case of COc1ccc(-c2nc3c(c4c2C[C@H](c2ccccc2)OC4)CN(S(=O)(=O)c2c(C)noc2C)CC3)c(C)c1, the Potency is reported as “inactive”. For NC(=O)COc1ccc2c3c(c(=O)oc2c1)CCCCC3, the Potency was “inactive”. With Cc1ccc(S(=O)(=O)N2CC(=O)Nc3ccccc32)cc1C the Potency was “inactive”. With CCN(CC)CCN1C(=O)C(=O)/C(=C(/O)c2ccccc2)C1c1ccccc1F (stereo not drawn) the Potency was “inactive”. With CCCCC/C=C\CC1OC1CCCCCCCC(=O)O (stereo not drawn) the Potency was “inactive”. For COc1ccc(CCCOC(Cn2ccnc2)c2ccc(OC)cc2)cc1 (stereo not drawn), the Potency was “inactive”. For CCCCS(=O)(=O)N1C2=NC(C(=O)OC)=C(C(=O)OC)[C@@H]3N(Cc4ccccc4)c4ccccc4[C@]23C[C@H]1C(=O)OC, the Potency was “inactive”. For O=C(Nc1ccncc1)c1cc(-c2ccccn2)nc2ccc(Br)cc12, the Potency was 2.82 µM (active). With CCCC(=O)n1nc(-c2ccccc2)nc1N the Potency was “inactive”. For CC1(OC(=O)c2ccc(Cl)nc2)C(=O)Cc2cc(-c3ccsc3)ncc2C1=O (stereo not drawn), the Potency was “inactive”. With Nc1c(C(=O)NCc2ccccc2)sc2nc3c(cc12)C(=O)CCC3 the Potency was “inactive”. With CC(C)(C)OC(=O)NCCCC1=CC2=CC(=O)C(C)(OC(=O)c3ccco3)C(=O)C2=CO1 (stereo not drawn) the Potency was “inactive”. With COc1ccc(-c2nc3c(c4c2C[C@H](c2ccccc2)OC4)CN(C(=O)C2CC2)CC3)c(C)c1 the Potency was “inactive”. For Cc1ccc(-c2csc(SCC(=O)Nc3cc(C)on3)n2)cc1, the Potency was “inactive”. For CC[C@@]12C=C(/C=C/c3ccccc3)[C@](CC)(C1)[C@H](c1ccccc1)CC2=O, the Potency was “inactive”. With O=C(c1ccco1)N1CCC2(CC1)CN(c1ncccn1)C2 the Potency was “inactive”. In the case of COCc1cc(C)nc(Nc2cc(C)ccc2C)c1C#N, the Potency is reported as “inactive”. With Cc1ccc(C(=O)c2c(NC(=O)c3ccncc3)sc3c2CCCC3)cc1 the Potency was “inactive”. In the case of Cc1cccc([C@H]2[C@@H]3C=CC[C@@H](C)[C@@H]3C(=O)N2Cc2ccccc2)c1, the Potency is reported as “inactive”. In the case of O=c1c(O)c(Br)ccc2c(Br)c(O)c(O)c(O)c12, the Potency is reported as “inactive”.
